PubChem BioAssay (NCI)
About 79,000 compounds went through this panel and 15% of them were active in at least one assay; those are over-represented in the sample as a whole. Rule as the data show it: active = growth inhibition above about 70%; inactive = the rest.

Key:
[1] = NCI Yeast Anticancer Drug Screen. Data for the rad50 strain (AID 155);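 also: 0% = growth of vehicle-only cultures of the same strain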; settings: S. cerevisiae rad50 strain growth inhibition; at 50.0 µM; active compounds read high
Summary of the method: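 Growth of the mutant yeast was measured after compound exposure and referenced to vehicle-treated cultures.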

[2] = NCI Yeast Anticancer Drug Screen. Data for the mec2-1 strain (AID 157); settings: S. cerevisiae mec2-1 strain, at 50.0 µM, active compounds read high
Summary of the method: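 Using mec2-1 yeast: add compound, measure growth, express inhibition versus vehicle-treated cultures.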

[3] = NCI Yeast Anticancer Drug Screen. Data for the mlh1 rad18 strain (AID 175); settings: S. cerevisiae mlh1 rad18 strain growth inhibition; at 50.0 µM; active compounds read high
Summary of the method: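 Steps: expose repair-defective yeast to compound; measure growth; express inhibition against vehicle-treated controls.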

Measured: growth inhibition

Cc1ccc(CNc2ccc(I)cc2)cc1
inactive: [1] 37.5% | [2] 37.9% | [3] 33.9%

Cc1cccc(-c2nc3cc(Cl)ccc3c(=O)o2)c1
inactive: [1] -10.8% | [2] -13.6% | [3] 6.6%

O=C(CN1C(=O)c2ccccc2C1=O)c1ccc(Br)cc1
inactive: [1] 14.2% | [2] 16.1% | [3] 12.9%

COc1ccc(NC(=S)Nc2ccccn2)cc1
inactive: [1] -9.3% | [2] -12.3% | [3] 0.65%

Cc1ccc(CNc2cc(C)ccn2)cc1
inactive: [1] 42.9% | [2] 23.9% | [3] 26.9%

Cc1nc2c(Cl)c(Cl)ccc2s1
inactive: [1] 3.6% | [2] -20.9% | [3] 24.2%

O=[N+]([O-])c1cc([N+](=O)[O-])c2nc3ccccn3c2c1
inactive: [1] -1.85% | [2] -43.9% | [3] -11.7%

COc1cc(OC)cc(C(=O)Cl)c1
inactive: [1] -24.4% | [2] -40% | [3] -16.1%

COc1ccc(-c2cc(=O)c3c(C)cc(O)cc3o2)cc1OC
inactive: [1] 6.55% | [2] 7.6% | [3] 44.2%

COc1ccc2c(c1C)CN1CCc3cc4c(cc3C1=C2)OCO4
inactive: [1] 23.1% | [2] 17.4% | [3] 61.1%

COc1ccc(CNc2ccccn2)cc1
inactive: [1] 10.9% | [2] 13.5% | [3] 40.2%

C=CCNC(=O)C(O)C(O)C(=O)NCC=C (stereo unspecified)
inactive: [1] -25.1% | [2] -32.5% | [3] -21.2%
